Laboratory results: PubChem BioAssay (NCI)
Compounds without any hit were thinned out: in the full panel of roughly 83,000, 20% have a hit.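 Negative percent growth values reflect cell death: -40 means 40% of the cells present at the start died, and -100 means all died.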 Values without a mark were called inactive. The source made the active and inactive calls. The calls were made as follows: active = growth percent below 10; inactive = the rest.

Columns and labels:
Assay in all cases: NCI-60 one-dose screen, 48 h (100 = growth as untreated, 0 = no growth, -100 = all killed)
Settings in all cases: 10 µM unless noted
HCT-15 colon = tested on: HCT-15 colon
HT29 colon = tested on: HT29 colon
SNB-75 CNS = tested on: SNB-75 CNS
SNB-19 CNS = tested on: SNB-19 CNS
U251 CNS = tested on: U251 CNS
PC-3 prostate = tested on: PC-3 prostate
SK-MEL-5 melanoma = tested on: SK-MEL-5 melanoma
UACC-62 melanoma = tested on: UACC-62 melanoma
LOX IMVI melanoma = tested on: LOX IMVI melanoma
SK-MEL-28 melanoma = tested on: SK-MEL-28 melanoma

SMILES	growth (HCT-15 colon)	growth (HT29 colon)	growth (SNB-75 CNS)	growth (SNB-19 CNS)	growth (U251 CNS)	growth (PC-3 prostate)	growth (SK-MEL-5 melanoma)	growth (UACC-62 melanoma)	growth (LOX IMVI melanoma)	growth (SK-MEL-28 melanoma)
CCOC(=O)c1c2c(cn1Cc1ccccc1)-c1oncc1CC2	105%	111%	84%	84.9%	72.7%	97.3%	102%	91.9%	98.9%	108%
CCS(=O)(=O)OCCO[C@H]1Cc2cc3ccc(=O)oc3cc2OC1(C)C	109%	101%	101%	105%	96.7%	101%	101%	102%	109%	116%
COc1ccc(OC)c(Cn2cc3c(c2)-c2oncc2CC3)c1	31.1%	22.3%	-1.67% (active)	50.6%	37.8%	45.5%	20%	53%	35.4%	50.1%
O=C(CCCC(=O)Nc1ccc(Cn2nnc3cc(Cl)c(Cl)cc32)cc1)Nc1ccc(CN2N=NC3C=C(Cl)C(Cl)=CC32)cc1 (centres undefined)	97.3%	86.5%	70.3%	86.2%	84.2%	60.2%	89.8%	62.3%	78.8%	103%
COc1ccc2c(N)ncc(C#Cc3cc(C(=O)Nc4ccc(CN5CCN(C)CC5)c(C(F)(F)F)c4)cnc3C)c2c1	-76.2% (active)	-78.3% (active)	-11.1% (active)	-82.2% (active)	-92.2% (active)	-69.4% (active)	-51.4% (active)	28.2%	-71.4% (active)	-80.2% (active)
CCCC(=O)NNc1[nH]c(-c2cc(OC)c(OC)c(OC)c2)cc1C(=O)OCC	116%	114%	114%	110%	103%	111%	112%	102%	105%	122%
O=C(Nc1ccc(-n2cc(-c3ccncc3)c(-c3ccc(Cl)c(O)c3)n2)cc1)c1cc(C(F)(F)F)cc(C(F)(F)F)c1	27.8%	11.1%	12.2%	72.5%	54.3%	72.1%	55.8%	68.5%	53.1%	45.9%
COC(=O)c1ccc2[nH]c(O)c(C(=Nc3ccc(N(C)C(=O)CN4CCN(C)CC4)cc3)c3ccc4c(c3)OCO4)c2c1	8.49% (active)	4.28% (active)	-1.84% (active)	14%	13.4%	19.3%	10.1%	31.8%	6.8% (active)	20.8%
Cc1nc2c(nnn2-c2ccccc2)c2nc(-c3ccc(Cl)cc3)oc(=O)c12	108%	115%	91.4%	107%	106%	105%	103%	98.4%	96.9%	102%
c1ccc(Nc2ccccn2)cc1	96.2%	99.4%	118%	98.9%	103%	102%	106%	93.7%	102%	112%
O=C(NC1CCN(Cc2ccccc2)CC1)c1cc(-c2cccnc2)nc2ccc(Cl)cc12	9.1% (active)	4.33% (active)	95.6%	91.4%	56.2%	69.2%	50.2%	8.77% (active)	45.2%	94.1%
COC1=CC(c2ccc[nH]2)=N/C1=C\c1[nH]c(C)c(C(=O)CCCCC(=O)NC(C)(C)C)c1C	-31.8% (active)	3.41% (active)	41.5%	70.1%	22%	-31.3% (active)	50.8%	69.1%	-34.4% (active)	–
CC1(C)N=C(N)N=C(N)N1c1cccc(CCCCOc2ccccc2)c1	58.5%	11.3%	60.8%	32.4%	11.4%	-6.9% (active)	17.9%	20.8%	15.9%	39.3%
C=CCSc1nnc(COc2ccc3c(C)c(Cc4ccccc4)c(=O)oc3c2C)o1	104%	98.3%	89.1%	93.4%	99%	93.2%	101%	92.4%	97.6%	117%
CCOC(=O)C1=C(c2ccccc2)NC(=O)NC1CN1C(=O)c2ccccc2C1=O (centres undefined)	115%	110%	98.8%	107%	102%	100%	104%	98.5%	110%	105%
Cc1ncc(C(=O)Nc2ccc(CN3CCN(C)CC3)c(C(F)(F)F)c2)cc1C#Cc1c(N)ncc2ccccc12	-90.8% (active)	-89% (active)	-90.6% (active)	-100% (active)	-99.6% (active)	-76.7% (active)	-99.6% (active)	-82.3% (active)	-89.9% (active)	-96.5% (active)
Cc1ccccc1-n1c(C)nc2cc(NC(=O)c3ccc(Cl)cc3)ccc2c1=O	63.7%	62.9%	103%	75.9%	77.6%	61.2%	0.858% (active)	42.2%	69.4%	79.5%
NNC(=S)N1N=C(c2cc3ccccc3o2)CC1c1c[nH]c2ccccc12 (centres undefined)	30.4%	34.1%	88.4%	35.5%	36%	29.2%	42.1%	15.4%	26%	40.2%
Cc1nc(NC(=S)Nc2ccc(F)cc2)sc1C(=O)NNC(=S)Nc1ccc(F)cc1	61.9%	61.7%	113%	76.9%	53.1%	52.1%	48.8%	36.9%	70.6%	78%
O=C(O)CC1Cc2ccccc2C1C(=O)O (centres undefined)	101%	106%	92.4%	95%	103%	94.5%	103%	97.3%	91.7%	109%
Cc1ccnc2c(NC(C)CCCN)cc(O)c(O)c12 (centres undefined)	121%	60%	105%	102%	83.1%	91.6%	95.9%	105%	60.7%	115%
COc1ccc(Cn2cc3c(c2-c2ccccc2)CCc2cnoc2-3)cc1N	20%	10.5%	29.1%	44.5%	24.8%	23.7%	8.52% (active)	42.4%	31.4%	63.6%
COC(=O)C1CC(=O)N(C(=O)Nc2ccc(Cl)cc2Cl)C1 (centres undefined)	99%	101%	98.7%	102%	97.3%	95.2%	108%	97.2%	96.8%	112%
O=C(Nc1cccc(Cn2c(=O)[nH]c3ccc(Oc4ncccn4)cc3c2=O)c1)c1ccc(Cl)cc1	59%	40.3%	50.9%	58.5%	63%	46.2%	12.6%	53.9%	66.5%	69.3%
CC(=O)Nc1nc(C)c(C(=O)NN)s1	107%	106%	88.8%	94.4%	92.1%	84.4%	102%	91.9%	96.1%	100%
COC(=O)/C(Br)=C/c1c[nH]c2ccc(Br)cc12	76.8%	95.3%	90.1%	88.7%	68.5%	70.8%	85.1%	68%	62%	105%
O=C(CCC(=O)N(CCO)CCO)N(CCO)CCO	94.9%	98.6%	94%	108%	105%	100%	114%	109%	101%	106%
